From PubChem BioAssay
Rows were chosen to be rich in hits. Some 3.9% of all compounds tested hit in one or more screens of this group.
sPLA2-III inh = human group III sPLA2 inhibitors, primary screen, biochemical, QFRET, BODIPY PC-A2 liposome substrate | Group 3 secretory phospholipase A2 (Homo sapiens), Q9NZ20 | QFRET BODIPY PC-A2 liposome hydrolysis, fluorescence | inhibition, % at 12.2 µM | 370,000 compounds, 0.56% hits;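 active = inhibition above mean plus 3 SD of compounds lying within the high and low control bounds, cut at about 19% in these data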;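 note: 0% = median of test compound wells and 100% = no enzyme DMSO wells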
PLCg1 inh = PLC-gamma1 enzyme inhibitors, primary screen, biochemical, fluorescence, purified enzyme | 1-phosphatidylinositol 4,5-bisphosphate phosphodiesterase gamma-1 (Homo sapiens), P19174 | fluorogenic substrate | inhibition, % at 12.2 µM | 370,000 compounds, 0.84% hits | AID 720700, 2013
PLCb3 inh = human PLC-beta3 inhibitors, primary screen, biochemical, fluorescence. 1-phosphatidylinositol 4,5-bisphosphate phosphodiesterase beta-3 (Homo sapiens), Q01970. inhibition, % at 12.2 µM. Purified PLC-beta3, fluorogenic substrate. AID 720704, 2013. 370,000 compounds, 0.18% hits; in the data active = inhibition above about 11%;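 note: 0% = median of compound wells on plate and 100% = full blocker control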
AHR act = AHR activators, primary screen, cell-based, luminescence, luciferase reporter, human. AHR-responsive luciferase reporter cells. 320,000 compounds, 2.5% hits. AID 2796, 2010. activation, % at 5 µM; in the data active = activation above about 47%;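 note: 0% = vehicle wells and 100% = reference agonist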
Target sequence (P35869 whole entry, looked up): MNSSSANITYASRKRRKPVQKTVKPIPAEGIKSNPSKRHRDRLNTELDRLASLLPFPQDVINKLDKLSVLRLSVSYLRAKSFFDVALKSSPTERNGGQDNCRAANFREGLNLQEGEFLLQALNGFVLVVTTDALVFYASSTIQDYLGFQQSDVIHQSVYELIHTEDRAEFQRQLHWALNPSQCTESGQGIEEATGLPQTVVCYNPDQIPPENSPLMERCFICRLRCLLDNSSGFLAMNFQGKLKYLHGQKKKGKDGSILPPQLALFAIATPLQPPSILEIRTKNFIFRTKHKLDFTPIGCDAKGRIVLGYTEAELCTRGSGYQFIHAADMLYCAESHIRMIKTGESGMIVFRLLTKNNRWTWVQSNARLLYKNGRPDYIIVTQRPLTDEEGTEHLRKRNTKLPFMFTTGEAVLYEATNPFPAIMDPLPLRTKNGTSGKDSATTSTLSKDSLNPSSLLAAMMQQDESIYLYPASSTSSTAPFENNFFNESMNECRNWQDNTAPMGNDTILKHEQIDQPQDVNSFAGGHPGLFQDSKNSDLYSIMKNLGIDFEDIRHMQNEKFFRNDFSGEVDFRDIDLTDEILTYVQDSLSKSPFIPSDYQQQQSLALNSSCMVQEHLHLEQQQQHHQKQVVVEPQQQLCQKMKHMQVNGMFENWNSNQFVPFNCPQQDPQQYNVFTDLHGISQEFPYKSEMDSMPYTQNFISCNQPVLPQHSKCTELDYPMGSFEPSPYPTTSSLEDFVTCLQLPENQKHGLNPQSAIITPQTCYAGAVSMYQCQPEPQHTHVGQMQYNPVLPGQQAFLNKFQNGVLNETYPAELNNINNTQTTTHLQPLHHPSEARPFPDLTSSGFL
Yeast superoxide = reduction of superoxide in aged yeast, primary screen, HTS; S. cerevisiae aged cells, superoxide DHE fluorescence; stronger effect = lower value; superoxide response (% of plate mean), % at 10 µM; 330,000 compounds, 0.18% hits;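 active = superoxide response under a set limit, about three screen SD below normal, cut at about 65% in these data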;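 note: yeast aged for seven days with compound at 30 °C before DHE staining; 100% = average MFI of all compound-treated wells on the plate with controls excluded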
HIF act = HIF pathway transcriptional activators, primary screen, cell-based, U2OS HRE-luciferase, luminescence; U2OS HRE-luciferase reporter; normalized: DMSO 0%, desferrioxamine 100%; activation, % at 7.5 µM (by protocol); 300,000 compounds, 0.32% hits; AID 1910, 2009;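 active = mean activation of at least 10% of the iron chelator positive control signal, with at least half of replicates also reaching 10%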
PLCgamma1 ctr = PLC-gamma1 enzyme inhibitors, counter-screen for PLC-beta3 inhibitor project, biochemical, fluorescence | shares compounds with PLCg1 inh | purified PLC-gamma1, fluorogenic substrate | inhibition, % at 12.3 µM | 3,300 compounds, 3.1% hits | AID 743258, 2014
PLCbeta3 conf = PLC-beta3 inhibitor confirmation, biochemical, fluorescence, purified enzyme. shares compounds with PLCg1 inh. fluorogenic substrate fluorescence. inhibition, % at 12.3 µM. 3,300 compounds, 1% hits. AID 743261, 2014; in the data active = inhibition above about 11%
Starred values were filed as active, the others as inactive; i = inactive; nt = not tested or not shown. Cut-off read from the data, not from the text of the source, unless noted: active = inhibition above about 9.5%; inactive = the rest.

SMILES	sPLA2-III inh	PLCg1 inh	PLCb3 inh	AHR act	Yeast superoxide	HIF act	PLCgamma1 ctr	PLCbeta3 conf
CC(=NNC(=O)CSc1nnc(-c2ccc(C(C)(C)C)cc2)n1-c1ccccc1)c1cccc2ccccc12	-4.6	-0.1	-0.8	nt	nt	nt	nt	nt
CCOC(=O)N1CCN(C(=O)C[C@H]2C[C@@]3(C(=O)OC)C(=C[C@H](C(C)(C)C)O[C@@H]3C)N(Cc3ccco3)C2=O)CC1	-2.7	2.1	1.3	nt	nt	nt	nt	nt
O=c1[nH]n2c(=O)c3c([nH]c2c1N=Nc1cccc(Cl)c1)CCC3	7.0	10.0*	7.3	0.6	111.8	0.3	4.5	-0.7
Cc1ccccc1NC(=O)[C@H]1CC(=O)O[C@@H]1c1ccccc1	3.9	-3.2	-0.5	nt	nt	nt	nt	nt
Cc1[nH]nc(Nc2ccc(O)cc2)c1[N+](=O)[O-]	-5.2	4.9	0.3	-3.6	95.1	-0.3	nt	nt
COc1ccc(C(=O)Oc2cc3c4c(c2)C(C)=CC(C)(C)N4C(=O)C3=O)cc1OC	16.4	-0.4	-0.2	2.9	106.7	-0.1	nt	nt
CC(C)(C)NC(=O)CCCCCCCC(=O)NC(C)(C)C	6.2	13.2*	11.4*	3.5	110.7	0.4	-6.0	-1.4
S=C(NCCN1CCOCC1)Nc1ccc(Cl)cc1	0.7	-1.2	1.3	5.8	98.7	0.1	nt	nt
COc1ccc(N(CC(=O)NCCSCc2cccc(Cl)c2)S(C)(=O)=O)cc1Cl	-11.9	1.1	-10.3	2.6	125.4	0.1	nt	nt
NC(=O)c1ccc(NC(=O)CN2C(=O)NC(c3ccccc3)(c3ccccc3)C2=O)cc1	-16.3	10.5*	-5.0	4.0	108.4	1.3	-3.0	-1.6
C/C(CC(=O)Nc1ccc([N+](=O)[O-])cc1)=N\NC(=O)c1ccccc1[N+](=O)[O-]	-12.3	10.7*	4.8	2.3	110.8	-9.0	0.9	2.9
COCC(C)n1c(SCC(=O)NC(=O)NCc2ccccc2)nc2ccccc2c1=O (stereo not given)	-2.3	10.2*	8.0	0.2	141.3	nt	-0.6	-1.7
COc1ccc(S(=O)(=O)N(C)C[C@@H]2Oc3c(NC(=O)Nc4cccc5ccccc45)cccc3C(=O)N([C@@H](C)CO)C[C@H]2C)cc1	-0.6	-4.4	-11.7	nt	nt	nt	nt	nt
COc1ccc(S(=O)(=O)NCCCN2CCOCC2)cc1F	4.2	9.5*	-0.4	-1.7	98.2	0.5	8.4	0.7
O=C1CN(C(=O)COC(=O)c2cccc(Br)c2)c2ccccc2N1	-2.7	14.0*	-10.1	0.1	91.2	nt	-2.4	-1.1
Cc1ccc(C(NC(=O)c2ccccc2)C(Cl)Cl)cc1 (stereo not given)	-2.5	7.2	10.7*	5.1	99.2	1.1	-3.1	-1.4
O=C(O)c1ccc(-c2nc3ccccc3s2)o1	0.0	-12.9	-32.9	3.7	94.5	0.2	nt	nt
Cc1c(-c2nnc(SCC(=O)O)n2-c2ccccc2Br)nnn1-c1ccccc1	-5.0	14.2*	2.0	-1.5	86.2	0.3	-6.9	-26.8
O=C(CSc1nnc(-c2ccc(Cl)cc2Cl)n1C1CCCCC1)N1CCCC1	-6.8	11.2*	1.3	-1.4	101.0	0.0	1.4	2.1
Cc1ccc(OCc2nnc(SCC(=O)Nc3ccc(S(=O)(=O)Nc4cc(C)nc(C)n4)cc3)n2Cc2ccco2)cc1	-28.2	-0.7	3.4	nt	nt	nt	nt	nt
COc1ccccc1C(=O)NCc1ccncc1	2.0	-4.0	-3.4	4.6	88.6	-0.2	nt	nt
COC(=O)C[C@H]1CC[C@@H]2[C@H](COc3ccc(NC(=O)NCc4ccccc4)cc3C(=O)N2C)O1	-12.3	5.4	7.5	nt	nt	nt	nt	nt
O=C(C=Cc1ccc2c(c1)OCO2)C1CC1	-0.3	-54.4	-69.5	nt	nt	nt	nt	nt
O=C(Nc1ccc2c(c1)OCO2)c1cnn2c1NC(c1ccco1)CC2C(F)(F)F (stereo not given)	-4.0	10.1*	3.8	20.9	111.8	-1.1	-4.2	0.5
C=CCOC(=O)CN1C(=O)c2ccccc2C1=O	5.5	9.2	11.6*	1.6	98.8	-0.5	1.9	3.5
SMILES	sPLA2-III inh	PLCg1 inh	PLCb3 inh	AHR act	Yeast superoxide	HIF act	PLCgamma1 ctr	PLCbeta3 conf
Cc1oc2ccc(Br)cc2c(=O)c1-c1nn[nH]n1	0.8	-1.7	3.0	-0.5	127.7	-0.4	nt	nt
O=C(NCCc1cccs1)Nc1nnc([C@H]2C[C@H](O)[C@@H](CO)O2)s1	-1.4	11.0*	-1.5	nt	nt	nt	-11.7	-8.1
CCN(CC)c1ncnc2c1ncn2[C@H]1CN(Cc2ccc(-c3ccccc3)cc2)C[C@@H](CO)O1	-27.1	0.2	-1.9	nt	nt	nt	nt	nt
O=C(CCSc1ccccc1)N1CCN(C(=O)c2ccco2)CC1	0.4	13.6*	1.6	0.8	98.6	1.2	-2.7	-4.3
CS(=O)(=O)N(CC(=O)NCCSCc1ccccc1Cl)c1ccc(F)cc1	1.6	12.7*	0.1	-0.3	103.6	-0.3	-3.5	-2.2
Cc1ccc(C(=O)c2cn[nH]c2-c2ccccc2O)cc1	-56.0	14.1*	4.8	2.6	102.2	0.4	-6.0	-4.1
COC(=O)[C@]1(C#N)CC(=O)N(C(C)C)[C@@H]1c1ccccc1	3.5	1.9	2.3	nt	nt	nt	nt	nt
CC(COc1ccc(OC(F)(F)F)cc1)CN1CCC(C(O)(c2ccccc2)c2ccccc2)CC1 (stereo not given)	-20.0	0.0	4.3	nt	nt	nt	nt	nt
COc1ccc(S(=O)(=O)N2CCC(C(=O)NCCN3CCOCC3)CC2)cc1	7.7	12.5*	-4.0	-1.1	89.7	-1.0	-6.6	-1.9
Cc1cc(C)c(/C=N/NC(=O)c2nnn(-c3nonc3N)c2CN2CCC(C)CC2)c(C)c1	-0.4	4.1	-0.9	-0.2	92.2	-0.1	nt	nt
CCCNC(=O)C1(C)CCCN(C(=O)CN2C(=O)c3ccccc3C2=O)C1 (stereo not given)	9.6	10.0*	-6.2	nt	nt	nt	-2.9	0.8
CSc1ccccc1NC(=O)CN(C)C(=O)/C=C/c1ccccc1	15.7	10.1*	-4.0	-0.1	115.5	nt	2.2	7.6
O=C(/C=C/c1ccc(Cl)cc1)N1CCN(c2c(Cl)cccc2[N+](=O)[O-])CC1	-4.6	17.0*	10.4	7.5	114.3	-0.4	-7.2	1.7
